Results: PubChem BioAssay (EPA / NIEHS)
The source made the active and inactive calls. How the source made its calls: active means hit-call score of the fitted dose curve at least 0.9, where 1 is the maximum; inactive means score below 0.9.

Columns and labels:
Conditions in all cases: mRNA level, 48 h; actives raise or lower the signal
[1] = read-out: ABC Transporter (ABCC2), ABCC2 (gene 1244); test: LTEA_HepaRG_ABCC2: Life Technologies and Expression Analysis (LTEA) Assay for ABC Transporter (ABCC2) using HepaRG (AID 2283464)
Summary of the method: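 Gene expression of ABCC2 was determined by qRT-PCR in HepaRG cells exposed 48 h to chemicals (highest 100 uM, half-log dilutions). Activity was fitted in both directions relative to 0.5% DMSO vehicle.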

[2] = read-out: Broad substrate specificity ATP-binding cassette transporter ABCG2 (Homo sapiens) (UniProt Q9UNQ0); test: LTEA_HepaRG_ABCG2: Life Technologies and Expression Analysis (LTEA) Assay for ABC Transporter (ABCG2) using HepaRG (AID 2283465)
Summary of the method: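 ABCG2 transcript was quantified by TaqMan qRT-PCR against three housekeeping genes in HepaRG cells. Cells were treated in duplicate for 48 h across an 8-point half-log series up to 100 uM, with 0.5% DMSO vehicle. Gain or loss versus DMSO was fit.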

[3] = read-out: ATP-citrate lyase (ACLY), ACLY (gene 47); test: LTEA_HepaRG_ACLY: Life Technologies and Expression Analysis (LTEA) Assay for ATP-citrate lyase (ACLY) using HepaRG (AID 2283466)
Summary of the method: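 ACLY mRNA quantified by qRT-PCR on Fluidigm arrays against three housekeeping genes, after 48 h chemical treatment of HepaRG cells (top concentration 100 uM, half-log steps, 0.5% DMSO vehicle). Up- or down-regulation fitted relative to DMSO.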

[4] = read-out: Peroxisomal acyl-coenzyme A oxidase 1 (ACOX1) gene, ACOX1 (gene 51); test: LTEA_HepaRG_ACOX1: Life Technologies and Expression Analysis (LTEA) Assay for Peroxisomal acyl-coenzyme A oxidase 1 (ACOX1) gene using HepaRG (AID 2283467)
Summary of the method: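 ACOX1 transcript levels were quantified by TaqMan qRT-PCR against three housekeeping genes after 48 h chemical exposure of differentiated human HepaRG cells. Exposure used eight half-log steps topping at 100 uM, 0.5% DMSO vehicle, in duplicate. Bidirectional curve fits were made relative to DMSO.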

[5] = read-out: Alkaline Phosphatase, Placental (ALPP) gene, ALPP (gene 250); test: LTEA_HepaRG_ALPP: Life Technologies and Expression Analysis (LTEA) Assay for Alkaline Phosphatase, Placental (ALPP) gene using HepaRG (AID 2283468);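 on AC50: differentiated human HepaRG liver cells in serum-free induction medium; ALPP transcript by TaqMan qRT-PCR normalized to ACTB GAPDH and POLR2A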
Summary of the method: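 Expression of ALPP was quantified by qRT-PCR against three housekeeping genes in human HepaRG cultures treated for 48 h with an eight-point concentration series up to 100 uM. Activity in either direction was fitted relative to 0.5% DMSO.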

[6] = read-out: Bcl-2 (BAD) gene, BAD (gene 572); test: LTEA_HepaRG_BAD: Life Technologies and Expression Analysis (LTEA) Assay for Bcl-2 (BAD) gene using HepaRG (AID 2283469)
Summary of the method: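 Read-out: qRT-PCR of BAD mRNA, normalized to three housekeeping genes. Human HepaRG cultures got 48 h chemical exposure in 0.5% DMSO, duplicate eight-point half-log series topping at 100 uM. Gain or loss of signal fitted versus DMSO vehicle.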

[7] = read-out: Bcl-2 (BAX) gene, BAX (gene 581); test: LTEA_HepaRG_BAX: Life Technologies and Expression Analysis (LTEA) Assay for Bcl-2 (BAX) gene using HepaRG (AID 2283470)
Summary of the method: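 Human HepaRG cells treated in duplicate for 48 h across eight concentrations (max 100 uM, 0.5% DMSO); BAX expression measured by qRT-PCR.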

[8] = read-out: adenosine kinase (ADK) gene, ADK (gene 132); test: LTEA_HepaRG_ADK: Life Technologies and Expression Analysis (LTEA) Assay for adenosine kinase (ADK) gene using HepaRG (AID 2283471)
Summary of the method: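 Differentiated HepaRG cells dosed 48 h in serum-free induction medium, 0.5% DMSO vehicle, eight half-log concentrations from 100 uM, in duplicate. ADK mRNA by TaqMan qRT-PCR normalised to ACTB, GAPDH, POLR2A; bidirectional fit versus DMSO.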

[9] = read-out: Alpha-fetoprotein (AFP) gene, AFP (gene 174); test: LTEA_HepaRG_AFP: Life Technologies and Expression Analysis (LTEA) Assay for Alpha-fetoprotein (AFP) gene using HepaRG (AID 2283472);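 on AC50: AFP transcript by TaqMan qRT-PCR normalized to ACTB GAPDH and POLR2A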
Summary of the method: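 Measures AFP mRNA change in HepaRG after 48 h chemical exposure (8 half-log concentrations, highest 100 uM, 0.5% DMSO). Fold change relative to DMSO, fitted in both directions.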

BCL2L11 (gene 10018) = test: LTEA_HepaRG_BCL2L11: Life Technologies and Expression Analysis (LTEA) Assay for Bcl-2 (BCL2L11) gene using HepaRG (AID 2283473)
Summary of the method: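 Cells were plated, cultured 48 h, switched to serum-free induction medium, then dosed in duplicate for 48 h at eight half-log concentrations up to 100 uM. Lysates underwent RNA isolation and TaqMan qRT-PCR; gain or loss versus DMSO was fitted.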

Measured: AC50

Sequence of Broad substrate specificity ATP-binding cassette transporter ABCG2 (Homo sapiens) (Q9UNQ0 whole entry, looked up): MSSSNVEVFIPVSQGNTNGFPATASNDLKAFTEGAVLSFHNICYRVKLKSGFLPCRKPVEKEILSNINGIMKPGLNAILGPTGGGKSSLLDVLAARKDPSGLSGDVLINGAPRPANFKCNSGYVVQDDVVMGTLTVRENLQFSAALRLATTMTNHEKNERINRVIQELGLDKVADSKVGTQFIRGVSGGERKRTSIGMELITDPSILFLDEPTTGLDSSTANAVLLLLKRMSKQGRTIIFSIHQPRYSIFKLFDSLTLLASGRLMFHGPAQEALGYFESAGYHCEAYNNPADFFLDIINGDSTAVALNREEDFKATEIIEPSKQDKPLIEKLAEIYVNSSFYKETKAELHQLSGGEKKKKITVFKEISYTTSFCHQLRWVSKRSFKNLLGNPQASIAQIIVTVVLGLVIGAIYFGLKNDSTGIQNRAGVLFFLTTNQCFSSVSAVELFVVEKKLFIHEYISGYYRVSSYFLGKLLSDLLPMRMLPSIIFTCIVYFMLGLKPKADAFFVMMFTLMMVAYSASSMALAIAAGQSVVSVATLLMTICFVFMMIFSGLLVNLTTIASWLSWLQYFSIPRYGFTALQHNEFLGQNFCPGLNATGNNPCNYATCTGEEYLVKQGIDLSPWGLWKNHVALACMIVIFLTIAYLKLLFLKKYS

CCCCCCCCCC
not listed: BCL2L11 (gene 10018)
inactive: all other assays above

CCCC(CCC)C(=O)O
not listed: BCL2L11 (gene 10018)
inactive: all other assays above

OC[C@H]1O[C@@](CO)(O[C@H]2O[C@H](CO)[C@@H](O)[C@H](O)[C@H]2O)[C@@H](O)[C@@H]1O
not listed: BCL2L11 (gene 10018)
inactive: all other assays above

C=CN1CCCC1=O
not listed: BCL2L11 (gene 10018)
inactive: all other assays above

CCCCCCCCCCCCCCO
inactive: all assays above

C[C@]12C=CC(=O)C=C1CC[C@H]1[C@@H]3C[C@@H](O)[C@](O)(C(=O)CO)[C@@]3(C)C[C@H](O)[C@@]12F
not listed: [8]
inactive: all other assays above

Cc1ccc(S(=O)(=O)NC(=O)NN2CCCCCC2)cc1
active: [5] 161 nM
inactive: all other assays above

CCCCN1C(=O)[C@@H]([C@H](O)C2CCCCC2)NC(=O)C12CCN(Cc1ccc(Oc3ccc(C(=O)O)cc3)cc1)CC2
inactive: [7]
active: [1] 2880 nM | [2] 1540 nM | [3] 672 nM | [4] 2790 nM | [5] 7870 nM | [6] 3810 nM | [8] 1010 nM | [9] 3000 nM | BCL2L11 (gene 10018) 4660 nM

CCOc1ccc2[nH]cc(C(=O)NCc3ccccc3)c(=O)c2n1
active: [9] 81300 nM
inactive: all other assays above

Cc1ncc([C@@H](CCCCCCc2ccc3c(n2)NCCC3)CC(=O)O)cn1
inactive: all assays above

O=c1[nH]cnc2c1ncn2[C@H]1CC[C@@H](CO)O1
not listed: BCL2L11 (gene 10018)
inactive: all other assays above

CC(C)CC(C)O (stereo not given)
inactive: all assays above

CC[C@H](C)C(=O)O[C@H]1C[C@H](O)C=C2C=C[C@H](C)[C@H](CC[C@@H](O)C[C@@H](O)CC(=O)O)[C@H]21
active: [3] 9050 nM
inactive: all other assays above

CCCCOC(=O)c1ccccc1
not listed: [6] | BCL2L11 (gene 10018)
inactive: all other assays above

Nc1ccn([C@@H]2O[C@H](CO)[C@@H](O)[C@@H]2O)c(=O)n1
not listed: BCL2L11 (gene 10018)
inactive: all other assays above

c1ccc2ncccc2c1
not listed: BCL2L11 (gene 10018)
inactive: all other assays above
